This passage reports outcome results from PubChem BioAssay AID1671448 (Corson Lab, School of Medicine, Indiana University, 2021).

Out of some 20,000 compounds screened, about 660 (3.3%) were called active.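 How the source made its calls: active means enzyme reaction rate more than 3 SD below the solvent-only control wells on the same plate; inactive means the rest.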 The entries come from a sample that favours actives as a whole.

Chain of Ferrochelatase, mitochondrial (Homo sapiens) (P22830 whole entry, looked up): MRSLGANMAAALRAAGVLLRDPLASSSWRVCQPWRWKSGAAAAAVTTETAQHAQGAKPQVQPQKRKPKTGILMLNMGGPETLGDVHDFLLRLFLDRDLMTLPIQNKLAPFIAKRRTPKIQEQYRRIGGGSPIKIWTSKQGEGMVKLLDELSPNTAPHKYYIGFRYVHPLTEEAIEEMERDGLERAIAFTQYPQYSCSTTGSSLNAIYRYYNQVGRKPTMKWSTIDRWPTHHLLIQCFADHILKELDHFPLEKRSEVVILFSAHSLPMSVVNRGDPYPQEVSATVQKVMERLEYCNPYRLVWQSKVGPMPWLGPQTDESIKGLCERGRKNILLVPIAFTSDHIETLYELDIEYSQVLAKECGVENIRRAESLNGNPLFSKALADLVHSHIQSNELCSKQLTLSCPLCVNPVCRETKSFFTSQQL

This assay concerns the target Ferrochelatase, mitochondrial (Homo sapiens) (UniProt P22830). As to the kind of experiment: FECH heme synthesis enzyme blockers – biochemical, purified FECH, Ni-mesoporphyrin absorbance, primary screen (AID 1671448). As to conditions: Ni-mesoporphyrin absorbance 550 nm, screened at 10 µM (by protocol).
For the compound `O=C(O)CC1CNCCN(C(=O)c2cccc(Oc3ccccc3)c2)C1` (configuration not stated), the compound was called inactive. To `O=S(=O)(NCCCc1nc2ccccc2o1)NCc1ccccc1` belongs “inactive”; to `Cc1ccccc1CN1CCN(CC(=O)Nc2cccc(Cl)c2C)S1(=O)=O`, “active”.

With `COC(=O)c1ccc(NC(=O)CN2CCN(Cc3ccc(C)cc3)S2(=O)=O)cc1`, the result was inactive.

As to `O=C(Nc1ccccc1)c1cc2n(n1)CCN(Cc1cnc[nH]1)C2`, the outcome was inactive. With `C=CCOc1c(Cl)cc(C(=O)NCCc2cnc[nH]2)cc1Cl`, the outcome was inactive. On to `Cc1nc2nc(-c3ccccc3)nn2c(Sc2ccccc2NC(=O)c2ccc(Cl)cc2)c1C`, for which the compound was classed as inactive.

`O=S(=O)(NCCn1c(-c2ccccc2)nc2cccnc21)c1ccc(Br)cc1`: the call was active.

Consider `CCOC(=O)Cn1c(=O)n(-c2ccc(F)cc2)c2nc(-c3cccs3)nc(C(N)=O)c21`, for which the compound was classed as inactive.

On to `CCCc1c(C)nc2ncnn2c1Sc1ccc(NC(=O)C(C)(C)C)cc1`, for which the compound was called active.

For `c1ccc(-c2ccc(-c3nccn3CCN3CCOCC3)s2)cc1`, the compound was called inactive.

In the case of `COc1ccc(Nc2cc(C)nc(Nc3ccc(NC(=O)c4ccc(C)cc4)cc3)n2)cc1`, the compound was called inactive.

`COc1ccc(N2C(=O)CCS2(=O)=O)cc1S(=O)(=O)Nc1cc(Cl)ccc1C`: the compound was classed as inactive.

Turning to `COc1ccc(N2CCCS2(=O)=O)cc1NC(=O)COc1ccc(C)cc1`, the compound was classed as inactive. Regarding `O=C(Nc1nc2n(n1)C(c1ccc(Cl)cc1)C=C(c1ccc(Cl)cc1)N2)c1ccccc1` (configuration not stated), the call was inactive. Turning to `COc1ccccc1C(=O)Nc1ccccc1Sc1c(C)c(C)nc2nc(-c3ccccc3)nn12`, the compound was classed as inactive. To `Cc1ccc(-c2cc(N3CCN(S(=O)(=O)c4ccccc4)CC3)ncn2)cc1` belongs “inactive”. On to `CCc1ccc(NC(=O)CN2CCN(Cc3cccc(C)c3)S2(=O)=O)cc1`, for which the compound was classed as active. Take `Cc1c(F)cccc1NC(=O)CNC(c1ccccn1)C(F)(F)F` (configuration not stated): the compound was classed as inactive.

On to `Cc1ccccc1S(=O)(=O)N1CCN(Cc2nc3cccnc3n2-c2ccccc2)CC1`, for which the compound was called inactive. In the case of `Cc1cccc(CN2CCCN(CC(=O)NCc3ccc(Cl)cc3)S2(=O)=O)c1`, the compound was called inactive. With `COc1ccc(CNC(=O)N2CCN(c3cc(-c4ccc(OC)cc4)ncn3)CC2)cc1`, the compound was classed as inactive. On to `COc1ccc(CNc2nc3nc(CNc4ccc(C)c(Cl)c4)cc(=O)n3[nH]2)cc1`, for which the compound was called inactive. To `Cc1ccccc1C(C(=O)N1CCCOCC1)N(C)C` (configuration not stated) belongs “inactive”. In the case of `COc1cccc2c1OCCCN(C(=O)[C@@H]1Cc3ccccc3N1)C2`, the result was inactive. For the compound `CCOc1ccc(N2CC(NC(=O)CC)CC2=O)cc1` (configuration not stated), the result was inactive. Turning to `c1cc(CN2CCOCC2)cc(-c2ccc(NC3CCCC3)nn2)c1`, the result was active.

As for `Cc1ccc2c(CC(=O)NCc3csc(C)n3)cc(=O)oc2c1`, the outcome was inactive. To `O=C(NC(Cn1cccn1)c1ccccc1)c1cc2n(n1)CCNC2` (configuration not stated) belongs “inactive”; to `CC(c1cccs1)N(C)Cc1cnc(-c2ccco2)nc1` (configuration not stated), “inactive”. Turning to `Cc1ccc(C2=CC(c3ccc(C)cc3)n3nc(NC(=O)c4ccco4)nc3N2)cc1` (configuration not stated), the result was active. `CCOc1ccc(-c2nc(CSc3nc4c(c(=O)[nH]3)CCCC4)c(C)o2)cc1OC`: the call was inactive. As for `CCc1c(C)nc2ncnn2c1Sc1ccc(NC(=O)Cc2cccs2)cc1`, the compound was called inactive. Turning to `CCC1(CC)CN(C(=O)c2nnc(COC)o2)CCO1`, the call was inactive.

In the case of `Cc1cc(NC(=O)c2ccc(C(C)(C)C)cc2)n(-c2ncnc3c2cnn3-c2ccc(Cl)cc2)n1`, the result was inactive. With `O=C(O)CSc1nnc(C2CCCNC2)n1-c1cccc(Cl)c1` (configuration not stated), the result was inactive. As to `Cc1cc(C)cc(CCC(=O)NC(C)c2n[nH]c(C)n2)c1` (configuration not stated), the outcome was inactive. The entry for `COc1ccc(OC)c(Nc2nc(N(C)C)nc3c2cnn3-c2ccccc2)c1` is “inactive”; for `CC(NC(=O)CCc1c[nH]c2ccccc12)c1cn2ncsc2n1` (configuration not stated) it is “inactive”. Regarding `O=C(NCc1ccccn1)C1CCN(c2ccc(-c3ccc(Br)s3)nn2)CC1`, the compound was called inactive.

Regarding `COc1ccc(CNc2nc3nc(CN4CCN(c5ccccc5OC)CC4)cc(=O)n3[nH]2)cc1`, the outcome was active.

As for `CCCc1cc(NCc2ccc(OC)cc2)n2nc(-c3cccnc3)nc2n1`, the result was inactive. To `CCc1cccc(NS(=O)(=O)c2ccc3c(c2)CCN3C(=O)CCC(=O)N2CCOCC2)c1` belongs “inactive”; to `COc1cccc(C(=O)N(Cc2nc3nc(C)cc(C)n3n2)c2ccccc2)c1`, “inactive”; to `CCN(CC)Cc1cnc2c(C(=O)N3CCC(Cn4cccn4)CC3)cnn2c1`, “active”. Turning to `Cc1cc(C)c(CN2CCN(Cc3ccccc3Cl)S2(=O)=O)c(C)c1`, the call was inactive. Turning to `Fc1ccc(-c2cc(CNc3nccc(C4CCCC4)n3)no2)cc1`, the outcome was inactive.

In the case of `CCCOc1cccc(-c2c(Nc3ccccc3)oc3c2c(=O)n(C)c(=O)n3C)c1`, the outcome was inactive. `C=CCn1c(=O)c2cnc(-c3ccc(Cl)cc3)nc2n(C)c1=O`: the compound was called active. To `Cc1noc(C)c1CN(C)Cc1ccc(C2CCCO2)s1` (configuration not stated) belongs “inactive”. Regarding `CCc1cc(Sc2ccccc2NC(=O)c2cccc(Cl)c2)n2nc(C)nc2n1`, the compound was classed as active. The entry for `COc1ccc(CNC(=O)CN2c3ccc(C(C)C)cc3-c3ccccc3S2(=O)=O)cc1` is “active”; for `CCCS(=O)(=O)N1CCC(n2c(C(F)(F)F)nc3cccnc32)CC1` it is “inactive”.

With `COc1ccc(OC)c(S(=O)(=O)Nc2ccc(Sc3c(C)c(C)nc4ncnn34)cc2)c1`, the compound was classed as inactive. Consider `Cc1ccsc1CN(CCO)C(=O)c1ccc2c(c1)CCCO2`, for which the call was inactive.

Turning to `CCc1ccc(S(=O)(=O)Nc2ccc(Sc3c(CC)c(C)nc4ncnn34)cc2)cc1`, the compound was classed as active. Take `CCCc1c(C)nc2ncnn2c1Sc1ccc(NS(=O)(=O)c2cc(C)cc(C)c2C)cc1`: the compound was called inactive.
